Test results reported in the supplement of paper PMC13380429.

System: Vero E6 infected with SARS-CoV-2
Assay: inhibition of SARS-CoV-2 cytopathic effect; higher = more antiviral protection, active = above 15
Settings: 48 h

Measured: inhibition of SARS-CoV-2 cytopathic effect

CCC(CC)[C@H](NC(C)=O)[C@@H]1[C@H](O)[C@@H](C(=O)O)C[C@H]1NC(=N)N [peramivir]
inactive: 1 nM -2.46% | 8.33 nM -0.07% | 100 nM 0.34% | 833.33 nM 0.01% | 10000 nM -0.82%

NC(=O)c1cnccn1 [pyrazinamide]
inactive: 1 nM -9.22% | 8.33 nM -8.44% | 100 nM -5.67% | 833.33 nM -9.11% | 10000 nM -9.96%

Sc1ncnc2nc[nH]c12 [mercaptopurine]
inactive: 1 nM -0.65% | 8.33 nM 1.59% | 100 nM 2.14% | 833.33 nM 1.92% | 10000 nM 0.56%

COC(=O)c1ccc2c(c1)NC(=O)/C2=C(\Nc1ccc(N(C)C(=O)CN2CCN(C)CC2)cc1)c1ccccc1 [nintedanib]
inactive: 1 nM -1.36% | 8.33 nM -3% | 100 nM -0.71% | 833.33 nM 0.19% | 10000 nM 0%

Clc1ccccc1C(c1ccccc1)(c1ccccc1)n1ccnc1 [clotrimazole]
inactive: 1 nM -0.06% | 8.33 nM -0.06% | 100 nM -0.28% | 833.33 nM 0.61% | 10000 nM 2.73%

Cc1nn(-c2ccccc2)c(C)c1/C=N/N1CCN(Cc2ccccc2)CC1
inactive: 1 nM -4.74% | 8.33 nM 0.23% | 100 nM -0.84% | 833.33 nM -0.98% | 10000 nM -0.87%

CCC1(C)CC(=O)NC1=O (stereo not given) [ethosuximide]
inactive: 1 nM -0.56% | 8.33 nM 1.45% | 100 nM 1.18% | 833.33 nM 1.39% | 10000 nM -4.8%

CCCCOC(=O)c1ccc(N)cc1 [butamben]
inactive: 1 nM 3.03% | 8.33 nM 2.87% | 100 nM 2.37% | 833.33 nM 6.53% | 10000 nM 2.78%

CC(=O)OCC(=O)[C@@]1(O)CC[C@H]2[C@@H]3CCC4=CC(=O)C=C[C@]4(C)[C@H]3[C@@H](O)C[C@@]21C [prednisolone-acetate]
inactive: 1 nM 0.64% | 8.33 nM 0.57% | 100 nM -0.58% | 833.33 nM -0.51% | 10000 nM 0.26%

CC(C)NCC(O)COc1ccc(COCCOC(C)C)cc1 (stereo not given) [bisoprolol]
inactive: 1 nM -5.27% | 8.33 nM -2.6% | 100 nM -2.42% | 833.33 nM -3.57% | 10000 nM -3.25%

CSCC[C@H](NC(=O)[C@H](CC(C)C)NC(=O)CNC(=O)[C@H](Cc1ccccc1)NC(=O)[C@H](Cc1ccccc1)NC(=O)[C@H](CCC(N)=O)NC(=O)[C@H](CCC(N)=O)NC(=O)[C@@H]1CCCN1C(=O)[C@H](CCCCN)NC(=O)[C@@H]1CCCN1C(=O)[C@@H](N)CCCN=C(N)N)C(N)=O [substance-P]
inactive: 1 nM -5.5% | 8.33 nM -11.3% | 100 nM -9.37% | 833.33 nM -10.4% | 10000 nM -5.64%

c1ccc(CN(CC2=NCCN2)c2ccccc2)cc1 [antazoline]
inactive: 1 nM -3.99% | 8.33 nM -2.45% | 100 nM -2.58% | 833.33 nM -1.01% | 10000 nM -3.78%

COc1ccc(Cl)cc1C(=O)NCCc1ccc(C(=O)O)cc1 [meglitinide]
inactive: 1 nM 2.2% | 8.33 nM 0.5% | 100 nM 1.3% | 833.33 nM 0.11% | 10000 nM 1.33%

CN1c2ccccc2C(NCCCCCCC(=O)O)c2ccc(Cl)cc2S1(=O)=O (stereo not given) [tianeptine]
inactive: 1 nM 6.9% | 8.33 nM -1.19% | 100 nM 0.25% | 833.33 nM 2.13% | 10000 nM -1.2%

NC(=O)CCCCn1ccc(/N=C(\N)NCC(F)(F)F)n1
inactive: 1 nM 0.43% | 8.33 nM 2.16% | 100 nM -1.98% | 833.33 nM 0.05% | 10000 nM -0.82%

CCS(=O)(=O)N(C)[C@@H]1c2cc(C#N)ccc2OC(C)(C)[C@H]1O.CCS(=O)(=O)N(C)[C@H]1c2cc(C#N)ccc2OC(C)(C)[C@@H]1O (racemic) [chromanol-(+/-)]
inactive: 1 nM -3.93% | 8.33 nM 0.47% | 100 nM -1.69% | 833.33 nM -0.89% | 10000 nM -1.62%

N[C@@H](Cc1ccc(O)cc1)C(=O)O [plovamer-acetate]
inactive: 1 nM -8.12% | 8.33 nM -7.1% | 100 nM -9.88% | 833.33 nM -9.04% | 10000 nM -5.19%
